What all share (type): functional
The subject of experiment [1] is Plasmodium falciparum. Description: GSK_TCMDC: Inhibition of Plasmodium falciparum 3D7 in whole red blood cells, using parasite LDH activity as an index of growth. Test compounds present at 2uM.
Experiment [2] has as its system Plasmodium falciparum. Description: GSK_TCMDC: Inhibition of Plasmodium falciparum Dd2 in whole red blood cells, using parasite LDH activity as an index of growth. Test compounds present at 2uM.
For a further experiment, the system named is HepG2. Description: GSK_TCMDC: Percent inhibition of human HepG2 cell line. Test compounds present at 10uM.

Usually Inhibition stands for the change of the read-out against control, counted positive when it falls. Low values mean a weak effect, high ones a strong effect. For the compound `Cc1cc(=NN=Cc2cccc(Cl)c2)c2cc(F)ccc2[nH]1`, the results for the Inhibition in the experiment on Plasmodium falciparum [1], in the experiment with Plasmodium falciparum [2] and with HepG2 were 100%, 100% and 1%, respectively.

As for `COc1ccc(CNC(=O)c2cnc3cc(-c4c(C)noc4C)ccc3c2Nc2ccccc2C(C)(C)C)cc1.Cl`, the Inhibition with Plasmodium falciparum [1] was 99%; with Plasmodium falciparum [2], 69%; in the experiment with HepG2, 9%.

`Cc1cccc2nc(-c3ccc(-c4ccc(CN5CCCCC5CO)cc4)cc3)[nH]c12.O=C(O)C(F)(F)F` (configuration not stated): the Inhibition was found to be 100% in the experiment with Plasmodium falciparum [1], 76% in the experiment on Plasmodium falciparum [2] and 32% in the experiment on HepG2.

For `COc1cc2nc(N3CCC(CNC(=O)c4ccc(-c5ccc(C(=O)N(C)C)cc5OCCN(C)C)cc4)CC3)nc(N)c2cc1OC`, the Inhibition is reported as 95% with Plasmodium falciparum [1], 0% with Plasmodium falciparum [2] and 0% in the experiment on HepG2.

With `O=C(NCC1CC1)C1CCN(C(c2ccccc2)c2nc3ccccc3s2)CC1` (configuration not stated), the Inhibition in the experiment with Plasmodium falciparum [1] is recorded as 92%; in the experiment with Plasmodium falciparum [2], 49%; in the experiment with HepG2, 0%.

With `Cc1cccc2nc(-c3cccc(-c4ccc(CNCCc5ccncc5)cc4)c3)[nH]c12.O=C(O)C(F)(F)F`, the results for the Inhibition in the experiment on Plasmodium falciparum [1], in the experiment on Plasmodium falciparum [2] and in the experiment on HepG2 were 100%, 100% and 40%, respectively.

With `N#Cc1ccc(-c2ccc(C(=O)NCCCCN3CC=C(c4ccc5c(c4OCC4CC4)CCCC5)CC3)cc2)cc1`, the Inhibition is on record as 100% with Plasmodium falciparum [1], 83% in the experiment on Plasmodium falciparum [2] and 22% in the experiment with HepG2.

Take `COc1cccc(-c2cc3c(NCc4ccncc4)nccc3s2)c1`: the Inhibition stood at 87% in the experiment with Plasmodium falciparum [1] and 0% with HepG2.

`O=C(O)C(F)(F)F.O=S(=O)(NCCN1CCCC1)c1ccc(-c2ccc(CNCc3ccsc3)cc2)cc1F`: the figures for the Inhibition with Plasmodium falciparum [1], in the experiment with Plasmodium falciparum [2] and in the experiment on HepG2 were 96%, 40% and 27%, respectively.

For `CCCCC(O)c1cc(O)c2c(c1)OC(C)(C)CC2C1=CCN(Cc2ccc3ccccc3c2)CC1` (configuration not stated), the Inhibition in the experiment with Plasmodium falciparum [1] turned out to be 100%; with Plasmodium falciparum [2] it was 97%; in the experiment on HepG2, 7%.

Take `CCCCC(=O)NC(c1cccs1)c1cc(Cl)c2cccnc2c1O` (configuration not stated): the Inhibition stood at 93% in the experiment with Plasmodium falciparum [1], 90% in the experiment with Plasmodium falciparum [2] and 50% in the experiment on HepG2.

Consider `O=C(Nc1ccc2c(c1)OCO2)NC1CCN(c2ccnc(Nc3ccc(F)cc3)n2)C1` (configuration not stated), for which the Inhibition in the experiment with Plasmodium falciparum [1] is reported as 100%; in the experiment with Plasmodium falciparum [2], 89%; in the experiment with HepG2 it was 5%.

Regarding `Cc1sc(C)c(C(F)(F)F)c1CNCCCNc1cc(=O)c2ccccc2[nH]1.Cl`, the Inhibition with Plasmodium falciparum [1] came out at 96%; with Plasmodium falciparum [2], 43%; in the experiment with HepG2, 0%.

As to `CCOc1cc2ccccc2cc1CNCCCCCCNCc1cc2ccccc2cc1OCC.CS(=O)(=O)O`, the Inhibition in the experiment with Plasmodium falciparum [1] worked out at 100%; in the experiment on Plasmodium falciparum [2] it was 76%; in the experiment on HepG2, 99%.

As to `COc1c(F)ccc2ncc(Cl)c(CCN3CCC(NCc4ccc5c(n4)NC(=O)CS5)CC3)c12.Cl`, the Inhibition in the experiment on Plasmodium falciparum [1] is 98%; in the experiment on Plasmodium falciparum [2], 29%; in the experiment on HepG2, 30%.

Turning to `O=C(/C=C/c1ccc(Cl)c(Cl)c1)NCCCCCN1CCC(CCNC(=O)Cc2ccc(Cl)cc2)CC1`, the Inhibition in the experiment with Plasmodium falciparum [1] was found to be 83%; in the experiment on Plasmodium falciparum [2] it was 0%; in the experiment with HepG2 it was 45%.

On to `Cc1cc(OCCCNc2nc(NCCc3ccc(O)cc3)nc(N3CCNCC3)n2)c(Cl)c(C)c1Cl.O=C(O)C(F)(F)F`, for which the Inhibition in the experiment with Plasmodium falciparum [1] came to 99%; in the experiment on Plasmodium falciparum [2], 8%; in the experiment with HepG2, 54%.

Take `O=C(/C=C/c1ccc(C(F)(F)F)cc1)NCCCCCN1CCCN(C(=O)Nc2cccc(Cl)c2)CC1`: the Inhibition was determined as 92% in the experiment with Plasmodium falciparum [1], 3% with Plasmodium falciparum [2] and 16% in the experiment with HepG2.

With `COc1ccc2nccc([C@@H](O)CN3CCC(NCc4cc5ccccc5nn4)CC3)c2c1.O=C(O)C(=O)O`, the Inhibition with Plasmodium falciparum [1] stood at 94%; in the experiment on Plasmodium falciparum [2] it was 16%; with HepG2, 5%.

`COc1ccc(Br)cc1/C=C/C(=O)Nc1ccc(C2CCN(C)CC2)cc1.O=CO`: the Inhibition in the experiment on Plasmodium falciparum [1] stood at 100%; with Plasmodium falciparum [2], 61%; in the experiment on HepG2, 11%.

Take `O=C(NNC(=O)c1ccc(CN2CCC(c3nc4ccccc4[nH]3)CC2)cc1)Nc1ccc(Oc2ccccc2)cc1.O=C(O)C(F)(F)F`: the Inhibition with Plasmodium falciparum [1] was 86%; in the experiment on HepG2 it was 0%.

As to `CCn1c(-c2nonc2N)nc2c(-c3cccc(NC(=O)NCc4ccccc4)c3)ncc(OCCCN)c21.O=C(O)C(F)(F)F`, the Inhibition in the experiment on Plasmodium falciparum [1] was 99%; in the experiment on HepG2, 5%.

Turning to `CC1(C)C(=O)N=C2C1=C(O)C(=O)c1ccccc12`, the Inhibition amounted to 93% in the experiment with Plasmodium falciparum [1] and 0% in the experiment on HepG2.

Take `Cc1nn(-c2ccccc2)nc1C(=O)N(Cc1ccc(-c2ccc(CNCCc3ccc(S(C)(=O)=O)cc3)cn2)cc1)C1CC1.O=C(O)C(F)(F)F`: the Inhibition in the experiment on Plasmodium falciparum [1] came out at 84%; in the experiment on HepG2, 9%.

In the case of `NC(=O)c1sc(-n2cnc3ccc(C(=O)NCCN4CCOCC4)cc32)cc1OCc1ccccc1C(F)(F)F.O=CO`, the values for the Inhibition with Plasmodium falciparum [1] and with HepG2 were 81% and 0%, respectively.

Regarding `N#Cc1cc(N(CCCOc2cccc(OC(F)(F)F)c2)Cc2ccccc2C(F)(F)F)ccc1C(F)(F)F`, the results for the Inhibition in the experiment on Plasmodium falciparum [1] and in the experiment on HepG2 were 94% and 2%, respectively.

Turning to `Cc1cc(OCCCN2CCCC2)ccc1NC(=O)COc1ccc(Cl)cc1C(=O)c1cc(C#N)cc(C(F)(F)F)c1`, the Inhibition in the experiment on Plasmodium falciparum [1] is on record as 85%; in the experiment with HepG2 it was 18%.

As for `O=[N+]([O-])c1ccc(-n2nc(-c3cccnc3)n(Cc3ccco3)c2=S)c(Cl)c1`, the Inhibition in the experiment on Plasmodium falciparum [1] turned out to be 95%; in the experiment on HepG2, 13%.

Take `O=c1ccc2ccc(O)c(O)c2o1` [DAPHNETIN]: the Inhibition stood at 85% in the experiment on Plasmodium falciparum [1] and 4% with HepG2.

Turning to `CCN(CC)CCCN(C(=O)Nc1cc(F)cc(F)c1)c1nc(-c2ccc(F)cc2)cs1`, the Inhibition with Plasmodium falciparum [1] was 82%; in the experiment with HepG2, 27%.

On to `CCS(=O)(=O)c1ccc(/C(=N/OC)c2ccc[nH]2)cc1`, for which the Inhibition in the experiment on Plasmodium falciparum [1] is given as 85%; in the experiment on HepG2 it was 0%.

Take `Cc1ccc(-c2cnc3[nH]cc(-c4ccc(C(=O)O)c(C)c4)c3c2)cc1C.O=C(O)C(F)(F)F`: the figures for the Inhibition in the experiment on Plasmodium falciparum [1] and in the experiment on HepG2 were 96% and 37%, respectively.

Turning to `COc1cc(OC)cc(C(=O)Nc2nc(-c3ccc(NC(=O)c4ccccc4)cc3)cs2)c1`, the results for the Inhibition with Plasmodium falciparum [1] and in the experiment with HepG2 were 88% and 16%, respectively.

Turning to `COc1cc2ncnc(Nc3ccc(OC(F)(F)c4ccccc4)cc3)c2cc1OC.Cl`, the values for the Inhibition in the experiment on Plasmodium falciparum [1] and in the experiment on HepG2 were 91% and 14%, respectively.

The values are drawn from ChEMBL document CHEMBL1157539, “Thousands of chemical starting points for antimalarial lead identification” (Nature, 2010).
